# Measured values as given in PubChem BioAssay AID1159580 (chemical genetic matrix, 2015).
# Out of some 5,500 compounds screened, about 2,000 (36%) were called active. Not shown: some 18% with an inconclusive outcome. This is one part of the list. Values without a mark were called inactive. Cut-off read from the data, not from the text of the source: active = normalized growth mostly below about 0.91 (no sharp cut-off); inconclusive = no clear call, values can overlap the other calls; inactive = mostly above about 0.92.
# Assay: chemical genetic growth profiling, strain panel (AID 1159580);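 note: tested at 20 µM; growth read once vehicle control cultures reached saturation at 30 °C; 1 = growth at the plate median or of vehicle wells; lower values mean less growth of the strain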
# Details: growth OD
# [1] = S. cerevisiae deletion strains, locus YAL013W, strain DEP1, hits give low values
# [2] = S. cerevisiae deletion strains, locus YBR229C, strain ROT2, hits give low values
# [3] = S. cerevisiae deletion strains, locus YCL061C, strain MRC1, hits give low values
# [4] = S. cerevisiae deletion strains, locus YDL101C, strain DUN1, hits give low values
# [5] = S. cerevisiae deletion strains, locus YDR150W, strain NUM1, hits give low values
# [6] = S. cerevisiae deletion strains, locus YEL061C, strain CIN8, hits give low values
# [7] = S. cerevisiae deletion strains, locus YGR078C, strain PAC10, hits give low values
# [8] = S. cerevisiae deletion strains, locus YHR030C, strain SLT2, hits give low values
# [9] = S. cerevisiae deletion strains, locus YHR087W, strain rtc3, hits give low values
# [10] = S. cerevisiae deletion strains, locus YJR043C, strain POL32, hits give low values
# [11] = S. cerevisiae deletion strains, locus YJR075W, strain HOC1, hits give low values
# [12] = S. cerevisiae deletion strains, locus YKL190W, strain CNB1, hits give low values
# [13] = S. cerevisiae deletion strains, locus YLR039C, strain RIC1, hits give low values
# [14] = S. cerevisiae deletion strains, locus YLR058C, strain SHM2 (second series), hits give low values
# [15] = S. cerevisiae deletion strains, locus YLR085C, strain ARP6, hits give low values
# [16] = S. cerevisiae deletion strains, locus YLR262C, strain YPT6, hits give low values
# [17] = S. cerevisiae deletion strains, locus YML094W, strain GIM5, hits give low values
# [18] = S. cerevisiae deletion strains, locus YMR219W, strain ESC1, hits give low values
# [19] = S. cerevisiae deletion strains, locus YMR263W, strain SAP30, hits give low values
# [20] = S. cerevisiae deletion strains, locus YNL153C, strain GIM3, hits give low values
# [21] = S. cerevisiae deletion strains, locus YNL298W, strain CLA4 (second series), hits give low values
# [22] = S. cerevisiae deletion strains, locus YNL322C, strain KRE1, hits give low values
# [23] = S. cerevisiae deletion strains, locus YNR030W, strain Alg12, hits give low values
# [24] = S. cerevisiae deletion strains, locus YPL055C, strain LGE1, hits give low values
# [25] = S. cerevisiae deletion strains, locus YPL241C, strain CIN2, hits give low values
# [26] = S. cerevisiae deletion strains, locus YPR135W, strain CTF4, hits give low values
# [27] = S. cerevisiae strains, strain wild type, hits give low values
smiles,measurement,setting,value
CC(C)(C)c1cc(C(C)(C)C)n(-c2ccc([N+](=O)[O-])cc2)n1,normalized growth,[1],1.02
same,normalized growth,[2],1.01
same,normalized growth,[3],0.994
same,normalized growth,[4],1.01
same,normalized growth,[5],0.991
same,normalized growth,[6],1.02
same,normalized growth,[7],1.01
same,normalized growth,[8],1.06
same,normalized growth,[9],1.01
same,normalized growth,"S. cerevisiae deletion strains, locus YJL187C, strain SWE1, hits give low values",1
same,normalized growth,[10],1.02
same,normalized growth,[11],0.997
same,normalized growth,[12],0.998
same,normalized growth,[13],1.04
same,normalized growth,[14],1.01
same,normalized growth,[15],1.01
same,normalized growth,[16],1.01
same,normalized growth,[17],1.04
same,normalized growth,[18],1
same,normalized growth,[19],0.999
same,normalized growth,"S. cerevisiae deletion strains, locus YMR307W, strain GAS1, hits give low values",0.995
same,normalized growth,[20],1
same,normalized growth,[21],1.05
same,normalized growth,[22],1
same,normalized growth,[23],1.04
same,normalized growth,"S. cerevisiae deletion strains, locus YOL006C, strain TOP1, hits give low values",1.06
same,normalized growth,[24],1.04
same,normalized growth,[25],1.07
same,normalized growth,[26],1.03
same,normalized growth,[27],1.01
CC(C)(C)c1cc(C(C)(C)C)n(-c2ccc(N=Cc3cc(Br)cc(Br)c3O)cc2)n1,normalized growth,[1],0.157 (active)
same,normalized growth,[2],0.204 (active)
same,normalized growth,[3],0.194 (active)
same,normalized growth,[4],0.193 (active)
same,normalized growth,[5],0.355 (active)
same,normalized growth,[6],0.152 (active)
same,normalized growth,[7],0.0895 (active)
same,normalized growth,[8],0.103 (active)
same,normalized growth,[9],0.101 (active)
same,normalized growth,[10],0.357 (active)
same,normalized growth,[11],0.119 (active)
same,normalized growth,[12],0.187 (active)
same,normalized growth,[13],0.074 (active)
same,normalized growth,[14],0.318 (active)
same,normalized growth,[15],0.12 (active)
same,normalized growth,[16],0.0868 (active)
same,normalized growth,[17],0.209 (active)
same,normalized growth,[18],0.219 (active)
same,normalized growth,[19],0.163 (active)
same,normalized growth,[20],0.267 (active)
same,normalized growth,[21],0.174 (active)
same,normalized growth,[22],0.679 (active)
same,normalized growth,[23],0.468 (active)
same,normalized growth,[24],0.172 (active)
same,normalized growth,[25],0.64 (active)
same,normalized growth,[26],0.276 (active)
same,normalized growth,[27],0.141 (active)
